Assay results as given in publication PMC4552634, “A New Set of Chemical Starting Points with Plasmodium falciparum Transmission-Blocking Potential for Antimalarial Drug Discovery” (PLoS ONE, 2015).
The whole screen tested about 13,000 compounds, of which about 3,200 (25%) showed an effect of 50% or more. The list shows a part of the results.

system: P. falciparum stage V gametocytes; design: BacTiter-Glo ATP luminescence viability of purified stage V gametocytes in 384-well plates, per cent inhibition versus DMSO; conditions: 48 h, 5 µM; inhibitor

| SMILES | % Inhibition [%] |
| --- | --- |
| O=C(/C=C/c1ccc(Cl)c(Cl)c1)NCCCCCCN1CCN(C(=O)Nc2cccc(Cl)c2)CC1 [TCMDC-135831] | -35.92 |
| Cc1ccccc1C1CCN(C2CCC(NC(=O)/C=C/c3ccc(C#N)cc3)CC2)CC1 (stereo not shown) [TCMDC-133527] | -65.01 |
| O=S(=O)(NCCN1CCCC1)c1ccc(-c2ccc(CNC3Cc4ccccc4C3)cc2)cc1 [TCMDC-132229] | 60.05 |
| CCCCSc1ccc2nc(-c3c[nH]c4ccc(C#N)cc34)cn2c1 [TCMDC-134704] | -54.07 |
| O=C(Nc1ccc(OC2CCN(Cc3ccccc3)CC2)c(Cl)c1)c1ccco1 [TCMDC-133966] | 63.08 |
| Cc1c(CNCCCNc2cc(=O)c3ccccc3[nH]2)sc(-c2ccco2)c1Br [TCMDC-141065] | -27.75 |
| O=C(Nc1cc(F)cc(F)c1)N[C@H]1CCN(CCCCCNC(=O)C2CC2c2ccc(Cl)c(Cl)c2)C1 (stereo partly drawn) [TCMDC-136263] | 23.53 |
| Cl.Oc1ccc(Nc2nc(N3CCCC3)c3ccccc3n2)cc1 [TCMDC-123532] | 79.67 |
| CCNCc1cccc(-c2ccc3ccnc(N)c3c2)c1 [TCMDC-136869] | 65.98 |
| CN1CCN(c2ccnc3ccc(NC(=O)Nc4ccc(Cl)cc4)cc23)CC1 [TCMDC-139322] | 28.3 |
| CC(C)(C)OC(=O)N[C@@H](Cc1ccccc1)C(=O)Nc1cccc(-c2cccc(NC(=O)[C@H](Cc3ccccc3)NC(=O)OC(C)(C)C)c2)c1 [TCMDC-131873] | -20.04 |
| COc1ccc(CN2CCCN(Cc3cccc(C(=O)Nc4ccc(C(C)(C)C)cc4)c3)CC2)cc1 [TCMDC-135986] | 5.589 |
| Cc1cc(N[C@@H](Cc2ccccc2)C(=O)NC2CCCC2)nc(NCCCOC(C)C)n1 [TCMDC-134821] | 40.66 |
| CN1CCC(N2CCN(Cc3ccc(-c4cccc(-c5nc6ccccc6[nH]5)c4)cc3)CC2)CC1 [TCMDC-133881] | 56.17 |
| COc1ccc(N2CCN(CCCCNC(=O)c3ccc(NC(=O)c4cccc(Cl)c4)cc3)CC2)c(OC)c1 [TCMDC-138183] | 74.19 |
| O=C(N[C@@H](CC1CCCCC1)C(=O)NCCN1CCCCC1)c1ccc(O)c(-c2cccc(C(F)(F)F)c2)c1 [TCMDC-140818] | 37.36 |
| O=C1OC2(CCN(C(=O)c3ccc(-n4cnnn4)cc3)CC2)CN1Cc1ccc(Cl)c(Cl)c1 [TCMDC-136544] | 34.85 |
| Cc1ccc(OCCCON2C(N)=NC(N)=NC2(C)C)cc1C [TCMDC-131650] | 7.659 |
| Cc1nnsc1C(=O)Nc1cccc(-c2ccc(-c3nc4ccc(C(F)(F)F)cc4[nH]3)cc2)c1 [TCMDC-137088] | 70.24 |
| Cc1cccc2[nH]c(-c3cccc(-c4cccc(NC(=O)Nc5ccc(Cl)c(Cl)c5)c4)c3)nc12 [TCMDC-133277] | -37.89 |
| O=C(NC1CCCCN(Cc2ccccc2O)C1)c1ccc(Cl)c(Cl)c1 (stereo not drawn) [TCMDC-141736] | -19.06 |
| CCCCC(=O)Nc1nc2ccc([N+](=O)[O-])cc2s1 [TCMDC-123686] | -7.174 |
| CC(C)CNCc1ccc(-c2ccc(CN(C(=O)NCCc3ccccc3)C3CCN(Cc4ccccc4)CC3)cc2)cc1 [TCMDC-140623] | 92.24 |
| CN(Cc1ccccc1)C(=O)CCNS(=O)(=O)c1cc(Br)cnc1N [TCMDC-125445] | 18.91 |
| NCC(NC(=O)c1ccc(-c2c[nH]c3ncccc23)s1)c1ccccc1 (stereo not drawn) [TCMDC-134154] | -44.12 |

| SMILES | % Inhibition [%] |
| --- | --- |
| N#Cc1ccc(N(CCCO)Cc2ccccc2C(F)(F)F)cc1C(F)(F)F [TCMDC-134689] | 3.655 |
| Cc1nc2ccc(-c3nc4ccc(N)cc4[nH]3)cc2[nH]1 [TCMDC-123723] | -56.67 |
| CS(=O)(=O)c1ccccc1CNC(=O)c1ccc(-c2cccc(-c3nc4cc(C(F)(F)F)ccc4[nH]3)c2)cc1 [TCMDC-132504] | -46.91 |
| COc1ccc(C(=O)O)cc1OCc1ccccc1 [TCMDC-125534] | 4.056 |
| CC(C)(C)c1ccc2nc(-c3ccc(C(=O)NCCCc4ccccc4)cc3)[nH]c2c1 [TCMDC-140453] | 68.75 |
| NC1CCN(c2nc(NCCCc3ccc(O)cc3)nc(NCc3cccc4ccccc34)n2)CC1 [TCMDC-133393] | 0.2406 |
| CN(C)Cc1ccc(CN2CCN(CCOc3ccc(-c4ccc(Cl)cc4)cc3)CC2)o1 [TCMDC-138673] | 36.52 |
| O=C(NCc1cccs1)[C@H](Cc1ccccc1)Nc1ccnc(NCC2CCCCC2)n1 [TCMDC-134708] | -6.926 |
| CCC(C)C(COC(=O)c1cc(OC)c(OC)c(OC)c1)N(C)CCN(C)C(COC(=O)c1cc(OC)c(OC)c(OC)c1)C(C)CC (stereo not shown) [TCMDC-131453] | 2.796 |
| CCCc1ccc(S(=O)(=O)NC2CCN(c3ccnc(Nc4ccc(F)cc4)n3)C2)cc1 (stereo not drawn) [TCMDC-133598] | 2.344 |
| COc1cccc2c(N/N=C/c3ccccc3[N+](=O)[O-])cc(C)nc12 [TCMDC-142043] | 74.75 |
| O=C(NCc1cccc2ccccc12)[C@@H]1CCCN1C(=O)c1ccc(O)c(-c2ccc(Cl)c(Cl)c2)c1 [TCMDC-140876] | 16.61 |
| Cc1nnc(N2C(=N)SC(=Cc3ccc(-c4ccc(OC(F)(F)F)cc4)o3)C2=O)s1 [TCMDC-124487] | 0.8925 |
| Cc1nc2nc(N)nc(N)c2c(C)c1Cc1ccc(C(F)(F)F)cc1 [TCMDC-137656] | -0.8923 |
| COc1ccccc1-c1csc(C(=O)NC2CCCCN(Cc3ccc(C(C)(C)C)cc3)C2)c1 (stereo not shown) [TCMDC-134516] | 70.05 |
| O=C(O)C(F)(F)F.O=C1CCCN1CCCNCc1cccc(-c2ccc(-c3nc4ccccc4[nH]3)s2)c1 [TCMDC-132749] | 78.47 |
| O=C(/C=C/c1ccc(Cl)c(Cl)c1)NCCC1CCC(N2CCC(c3c[nH]c4ccc(O)cc34)CC2)CC1 (stereo not drawn) [TCMDC-139824] | -86.05 |
| CC1(C)N=C(N)N=C(N)N1OCOc1cc(Cl)c(Cl)cc1Cl [TCMDC-131783] | 42.76 |
| N=C(N)NCCCN(Cc1ccccc1)c1ccc(Cl)cc1 [TCMDC-131839] | 47.9 |
| CC(C)CNCc1ccc(-c2ccccc2CNC2CCN(Cc3ccccc3)CC2)cc1 [TCMDC-140470] | 78.66 |
| CCNCc1ccc(-c2cc3ncnc(Nc4ccc(OCc5cccc(F)c5)c(Cl)c4)c3s2)[nH]1 [TCMDC-135542] | -36.05 |
| CCOC(=O)c1ccc(Nc2cc(Nc3ccc(C(=O)OCC)cc3)nc(C)n2)cc1 [TCMDC-125781] | 36.3 |
| Cc1ccc2[nH]c(C)c(Br)c(=O)c2c1 [TCMDC-124347] | 65.99 |
| CC(C)(C)c1ccc(NC(=O)c2cccc(CN3CCCN(Cc4ccsc4)CC3)c2)cc1 [TCMDC-135992] | -46.34 |
